Results as given in PubChem BioAssay (NCATS).
Where “and” joins values, the source holds several entries; their conditions need not be identical. Identical values can stand only once. Records with an inconclusive call do not appear. Values without a mark were called inactive. Calls of active or inactive are those of the source. Unless noted, the call rests on the fitted dose curve; in most records, active means well fitted curve in either direction with a large enough effect (not every such curve was filed as active); inconclusive means small, poorly fitted or top-dose-only effect, or another doubt; inactive means flat fitted curve, though single readings scatter.

What was measured:
[1] = target: Cytochrome P450 1A2 (Homo sapiens) (UniProt P05177); assay: p450-cyp1a2 (AID 410; calls by dose curve; further: potency means the concentration at half of the fitted maximal effect;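 on activity change, negative = inhibition: -100% = full effect of reference inhibitor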); conditions: recombinant CYP1A2, luciferin-ME demethylation, luminescence; series mostly up to 57 µM
Chain of Cytochrome P450 1A2 (Homo sapiens) (P05177 whole entry, looked up): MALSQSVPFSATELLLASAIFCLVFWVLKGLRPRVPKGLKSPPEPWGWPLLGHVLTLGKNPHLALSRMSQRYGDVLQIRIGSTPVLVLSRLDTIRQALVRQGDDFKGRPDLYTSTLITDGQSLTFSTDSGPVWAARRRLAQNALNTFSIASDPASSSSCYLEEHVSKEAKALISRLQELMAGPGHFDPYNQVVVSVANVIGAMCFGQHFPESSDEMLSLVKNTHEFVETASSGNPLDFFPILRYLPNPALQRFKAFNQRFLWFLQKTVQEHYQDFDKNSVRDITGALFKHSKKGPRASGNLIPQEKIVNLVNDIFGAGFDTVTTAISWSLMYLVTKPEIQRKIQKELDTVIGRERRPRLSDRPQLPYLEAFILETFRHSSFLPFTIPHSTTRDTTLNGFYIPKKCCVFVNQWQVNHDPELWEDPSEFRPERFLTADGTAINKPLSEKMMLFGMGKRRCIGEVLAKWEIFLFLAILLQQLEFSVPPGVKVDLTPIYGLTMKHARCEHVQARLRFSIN
How it was run: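 O-Demethylation of luciferin 6' methyl ether by human CYP1A2 is monitored as luciferase luminescence. Substrate sits at Km (100uM); enzyme is 20nM. Values are scaled to 57 uM furafylline as maximal inhibition.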

[2] = NFAT Signaling Pathway (AID 444); conditions: Jurkat NFAT-bla M1, carbachol, beta-lactamase ratio, 5 h;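 further: carbachol stimulus at about its EC50 of 1 µM final; on the % scale 0 is the no-effect control and ±100 the full control effect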
How it was run: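 Jurkat cells with NFAT-driven β-lactamase reporter and co-expressed M1 receptor, stimulated with carbachol (final 1 uM, ~EC50), compound titration, 5 h at 37 °C. CCF4 loaded 1 h at RT; 460/530 nm ratio gave %activity and AC50.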

Structure (SMILES)	Potency [1]	activity change, negative = inhibition ([2]; at 17.2 µM (top of the series))	activity change, negative = inhibition ([2]; at 38 µM (top of the series))
CN1CCN(C2=Nc3ccccc3Oc3ccc(Cl)cc32)CC1	3.16 µM (active)	-75.6% (active)	
CCCC(C(=O)OCCN(CC)CC)(c1ccccc1)c1ccccc1	inactive		
CN(C)CCCN1c2ccccc2Sc2ccccc21			-83.6% (active)
c1cnc(N2CCN(Cc3ccc4c(c3)OCO4)CC2)nc1	6.31 µM (active) and 3.16 µM (active) and 2 µM (active)		
CC1=C(C)C(=O)C(CCCCC#CCCCC#CCO)=C(C)C1=O	0.501 µM (active)		
CC(=O)Nc1nnc(S(N)(=O)=O)s1	inactive	-0.673% and -9.62%	2.29%
CCc1cccc(N(C)C(N)=Nc2cccc3ccccc23)c1			-9.54%
CN(C)C(=O)Oc1cccc([N+](C)(C)C)c1	inactive	-14.6% and 15.5% and 0.313%	13%
O=C1CC2(CCCC2)CC(=O)N1CCCCN1CCN(c2ncccn2)CC1		-9.19%	
CCN(CC)CCNC(=O)c1cc(S(C)(=O)=O)ccc1OC	inactive	-6.77% and -21.4%	-5.52%
